Records with an inconclusive call do not appear. A call without a number means that no potency is given here. Active and inactive are the calls of the source. The call rests on the fitted dose curve.

This assay is described as follows: qHTS assay for small molecule agonists of the antioxidant response element (ARE) signaling pathway - cell viability counter screen (AID 743203). Further: nearly all actives have a fitted effect of over 55% in size. The following applies: ARE-bla HepG2 viability, CellTiter-Glo luminescence, 16 h; series mostly up to 73.3 µM. An excerpt: National Center for Advancing Translational Sciences [NCATS]
NIH Chemical Genomics Center [NCGC]
U.S. Environmental Protection Agency [EPA]
National Institutes of Environmental Health Sciences [NIEHS]
National Toxicology Program [NTP]
U.S. Food and Drug Administration [FDA]
Oxidative stress has been implicated in the pathogenesis of a variety of diseases ranging from cancer to neurodegeneration. The antioxidant response element (ARE) signaling pathway plays an important role in the amelioration of oxidative stress. The CellSensor ARE-bla HepG2 cell line (Invitrogen) can be used for analyzing the Nrf2/antioxidant response signaling pathway. Nrf2 (NF-E2-related factor 2) and Nrf1 are transcription factors that bind to AREs and activate these genes. The CellSensor ARE-bla Hep G2 cell line contains a beta-lactamase reporter gene under control of the Antioxidant Response Element (ARE) stably integrated into HepG2 cells. The activation of the report gene under culture conditions can be detected by fluorescence intensity. This cell line has been used to screen the Tox21 10K compound library to identify agonists that induce oxidative stress. The cytotoxicity of the Tox21 compound library against the ARE-bla cell line was tested in parallel by measuring the cell viability using CellTiter-Glo assay (Promega, Madison, WI) in the same wells.
Tox21 Assay Protocol Summary:
ARE-bla HepG2 cells were dispensed at 2,000 cells/5 ul/well in 1536-well white wall/solid bottom plates using a Multidrop Combi (ThermoFisher Scientific, Waltham, MA) dispenser. After the assay plates were incubated at 37C/5% CO2 for 5 hrs, 23 nL of compounds dissolved in DMSO, positive controls or DMSO only was transferred to the assay plate by a pintool work station (Kalypsys, San Diego, CA). The plates were incubated at 37C/5% CO2 for 16 hrs, followed by addition of 4 ul/well of CellTiter-Glo reagent into the assay plates using a Flying Reagent Dispenser (Aurora Discovery, San Diego, CA). After 30 min incubation at room temperature, the luminescence intensity in the assay plates was measured using a ViewLux (PerkinElmer, Shelton, CT) plate reader.
As for `O=[N+]([O-])c1ccc2c3c(cccc13)CC2`, the Potency entry was “inactive”.
Take `ClCC(Cl)Cl`: the Potency entry is “inactive”.
With `CNC(=O)Oc1cccc(C(C)C)c1`, the Potency entry is “inactive”.
Turning to `CCCCCCBr`, the Potency result was “inactive”.
On to `O=CNC(N1CCN(C(NC=O)C(Cl)(Cl)Cl)CC1)C(Cl)(Cl)Cl` (stereo not given), for which the Potency result is “inactive”.
Regarding `CCN(Cc1ccc(Cl)nc1)/C(=C/[N+](=O)[O-])NC`, the Potency result is “inactive”.
With `CCC(C)(C)c1cc(-n2nc3ccccc3n2)c(O)c(C(C)(C)CC)c1`, the Potency result was “inactive”.
As for `CC(Cl)(Cl)[N+](=O)[O-]`, the Potency entry was “inactive”.
The same measure for `COC(=O)C1=CCCN(C)C1`: “inactive”; for `CCCCP(CCCC)CCCC`: “inactive”.
With `[O]=[Cd]` the entry was “inactive”; with `CCC#N`, “inactive”.
Consider `C[C@]12CC[C@H]3[C@@H](CCC4=CC(=O)CC[C@@]43C)[C@@H]1CC[C@@H]2C(=O)O`, for which the Potency result was “inactive”.
For `CC(C(=O)c1ccccc1)N(C)C` (stereo not given), the Potency entry is “inactive”.
For `CCN(CC)c1nc(C)cc(OP(=S)(OC)OC)n1`, the Potency entry is “inactive”.
In the case of `CN1C[C@@H](NS(=O)(=O)N(C)C)C[C@@H]2c3cccc4c3c(cn4C)C[C@H]21`, the Potency result is “inactive”.
For `CC(COc1ccc(Oc2ccccc2)cc1)Oc1ccccn1` (stereo not given), the Potency entry was “inactive”.
`CCC1(c2ccccc2)C(=O)NC(=O)NC1=O`: the Potency result is “inactive”.
For `Cc1cccc(C#N)c1`, the Potency entry was “inactive”.
For the compound `CCOP(=S)(OCC)SCSc1ccc(Cl)cc1`, the Potency result is “inactive”.
As for `ClC(Br)Br`, the Potency entry is “inactive”.
On to `Nc1cc(Cl)ccc1O`, for which the Potency result was “inactive”.
Consider `CN/C(=N\[N+](=O)[O-])NCC1CCOC1` (stereo not given), for which the Potency result was “inactive”.
Turning to `Cc1ccccc1CO[C@@H]1C[C@@]2(C(C)C)CC[C@]1(C)O2`, the Potency result was “inactive”.
As to `N#Cc1c(Cl)cccc1Cl`, the Potency entry is “inactive”.
On to `CCN(CC)CCOC(=O)C(C)(c1ccccc1)c1ccccc1`, for which the Potency result is “inactive”.
Regarding `CCc1cc2c(s1)-n1c(C)nnc1CN=C2c1ccccc1Cl`, the Potency result is “inactive”.
Take `CCOP(=S)(Oc1cnc(C(C)(C)C)nc1)OC(C)C` (stereo not given): the Potency result was “inactive”.
Regarding `CCCCC(=O)Cl`, the Potency result was “inactive”.
On to `Nc1n[nH]c(N)n1`, for which the Potency result is “inactive”.
`COC(=O)c1ccccc1S(=O)(=O)NC(=O)Nc1nc(C)cc(C)n1`: the Potency entry was “inactive”.
For `O=C1OC(CCN2CCCCC2)OC1(c1ccccc1)c1ccccc1` (stereo not given), the Potency result was “inactive”.
For the compound `Fc1cc(Br)ccc1CBr`, the Potency result was “inactive”.
Turning to `COc1cccc(C(=O)NN(C(=O)c2cc(C)cc(C)c2)C(C)(C)C)c1C`, the Potency entry was “inactive”.
Regarding `CCNc1nc(NC(C)C)nc(OC)n1`, the Potency result is “inactive”.
Turning to `CCOc1nc(C(Cl)(Cl)Cl)ns1`, the Potency entry is “inactive”.
For the compound `N#CCNCC#N`, the Potency entry was “inactive”.
Turning to `O=[N+]([O-])c1ccc(CBr)cc1`, the Potency result is “inactive”.
`COc1cc(C[C@@H](C)N)c(OC)cc1C`: the Potency result was “inactive”.
In the case of `COC(=O)C(C)Oc1ccc(Oc2ccc(Cl)cc2Cl)cc1` (stereo not given), the Potency result was “inactive”.

Source of the values: PubChem BioAssay (Tox21).
